High-throughput results from PubChem.
TSHR antagonist = blocks TSH signaling through the human TSH receptor; P16473; TSHR-expressing cells, TSH-stimulated cAMP HTRF, 2 h; active compounds read low; activity change, negative = inhibition, % at 11.5 µM; 330,000 compounds, 0.2% hits; AID 504810;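 active means activity change below a set negative limit, meaning inhibition stronger than a set level, cut at about -70% in these data; inconclusive means activity change between two set negative limits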
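TSHR-expressing cells, 200/well, pre-treated with compound, then stimulated with EC80 TSH (4nM final) for 2 hours at 37 deg C. cAMP measured by competitive HTRF: anti-cAMP cryptate antibody in lysis buffer plus cAMP-d2, read after 30 minutes at room temperature.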
PTAP TSG101 blk = blocks PTAP/TSG101 interaction to inhibit HIV-1 budding. Q99816. Fluorescence polarization, FITC-PTAP peptide / Tsg101 binding. Potency, µM (series often up to 115 µM), most hits filed as inhibitors. 340,000 tested, under 10 active. AID 493005; active means well fitted inhibition curve with a large enough effect in the main read-out, with a control signal flat, not every such curve was filed as active; inconclusive means small, poorly fitted or top-dose-only effect, or effect the other way, or a change in a side signal; inactive means no such curve, though single readings can be large or run the other way
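Steps: Tsg101 binding domain dispensed (10 uM final), compounds pinned in DMSO, FITC-labeled PTAP-motif peptide added (50 nM final); after 20 min binding at room temperature, polarization measured.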
BRCA1 expr act = activators of BRCA1 expression; 380,000 compounds, 1.1% hits; Potency, µM (top dose mostly 46.1 µM), hits mostly activators; MCF7-BRCA1-FFLuc reporter, luminescence, 48 h; response scale: scaled: vehicle 0%, 10 µM genistein 100%; further: nearly all actives have a fitted effect of over 80% in size
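Compounds are tested at multiple concentrations on MCF7 BRCA1-luciferase reporter cells seeded at 2000 per well; after 48 h, a single luminescence end-point is taken and curves fitted to the normalized data.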
Anesthetic bind = candidate novel general anesthetic via apoferritin binding | P02791 | apoferritin/1-aminoanthracene competitive binding, fluorescence | Potency, µM (series often up to 77.5 µM), usual class: inhibitors | 350,000 compounds, 0.074% hits; further: nearly all actives have a fitted effect of over 20% in size
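Probe: 1-aminoanthracene (50% saturated, PBS). Protein: horse-spleen apoferritin, 10 uM. Incubation: 10 min, room temperature. Detection: 380 nm excitation, 535 nm emission. Analysis: normalized response, four-parameter Hill.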
S-ASM inh = inhibitors of human secretory acid sphingomyelinase; Potency, µM (series often up to 57.5 µM), actives largely listed as inhibitors; 340,000 compounds, 0.006% hits; P17405; AID 504937; placental ASM, HMU-PC fluorogenic substrate, 60 min
Target sequence (P17405 47-631 limits assumed): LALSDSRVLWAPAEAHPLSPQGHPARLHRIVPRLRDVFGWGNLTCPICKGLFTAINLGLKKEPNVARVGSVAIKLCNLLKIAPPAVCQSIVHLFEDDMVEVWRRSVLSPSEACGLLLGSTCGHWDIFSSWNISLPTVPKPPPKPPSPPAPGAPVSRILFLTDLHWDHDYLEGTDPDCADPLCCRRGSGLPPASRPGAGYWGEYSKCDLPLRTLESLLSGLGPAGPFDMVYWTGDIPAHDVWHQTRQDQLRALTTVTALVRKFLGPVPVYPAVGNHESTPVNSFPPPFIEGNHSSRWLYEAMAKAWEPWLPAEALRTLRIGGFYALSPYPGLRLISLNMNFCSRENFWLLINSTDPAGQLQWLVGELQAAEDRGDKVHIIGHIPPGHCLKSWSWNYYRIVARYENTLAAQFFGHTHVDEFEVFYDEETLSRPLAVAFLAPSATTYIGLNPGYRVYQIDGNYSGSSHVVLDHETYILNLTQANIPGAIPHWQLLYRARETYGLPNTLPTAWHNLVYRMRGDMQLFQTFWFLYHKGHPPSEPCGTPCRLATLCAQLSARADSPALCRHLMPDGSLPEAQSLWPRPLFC
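Human placenta-derived ASM enzyme was preincubated with compound for 10 minutes at room temperature, then given fluorogenic substrate HMU-PC0 (9 uM final) for 60 minutes at 37 °C; a pH 10 stop preceded fluorescence reading at Ex 386/Em 447 nm.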
Large screens that a line does not name were inactive. Shown are actives, neighbours in structure and some others; about 1.2% of the full set was active somewhere. Unless noted, the call rests on the fitted dose curve; in most records, active means well fitted curve in the direction sought with a large enough effect; inconclusive means small, poorly fitted or top-dose-only effect, or another doubt; inactive means no such curve, though single readings can be large; an effect the other way counts as inactive or inconclusive.

COc1cccc(-c2nc(-c3ccc4c(c3)NC(=O)CO4)cs2)c1	BRCA1 expr act 10µM
CCOC(=O)c1c(NC(=O)Cc2cccs2)sc(C(=O)NC2CCCCC2)c1C	none
CCN(CC)CCCNC(=O)CCC(=O)Nc1ccc2nc(N3CCCCC3)cc(C)c2c1	BRCA1 expr act 11.2µM
O=C(Nc1nnc(Cc2ccccc2)s1)c1cccs1	BRCA1 expr act inconclusive
CCOc1ccc(N2C(=O)c3ccccc3NC2(C)CC)cc1 (stereo not given)	BRCA1 expr act 3.5µM (no result: Anesthetic bind)
Cc1ccccc1NCc1ccc([N+](=O)[O-])s1	Anesthetic bind 8.9µM
CN(C)/C=N/C(=S)Nc1ccc(Cl)cc1Cl	BRCA1 expr act 5µM
O=c1cc(CSc2nnc(NC3CCCCC3)s2)nc2sccn12	none
C/C=C\C1=CCCC1Nc1ncnc2ccc(-c3c(C)noc3C)cc12 (stereo not given)	none (no result: TSHR antagonist, PTAP TSG101 blk, BRCA1 expr act, S-ASM inh)
c1ccc2c(c1)[nH]c1c(N3CCCC3)ncnc12	none
COc1ccc(C(=O)Nc2ccc(N3CCN(C)CC3)cc2)cc1	BRCA1 expr act 2.2µM
CCCNC(=O)c1cc(Cl)c(NC(=O)C2=CSCCO2)cc1OC	BRCA1 expr act 7.94µM
Cc1ccc(NC(=O)COC(=O)c2ccccc2OCC(=O)Nc2ccc(Br)cc2)c(Br)c1	none (no result: TSHR antagonist, PTAP TSG101 blk, Anesthetic bind, S-ASM inh)
Clc1ccc2c(ccc[n+]2CCC2CCCCC2)c1	none (no result: TSHR antagonist, PTAP TSG101 blk, Anesthetic bind, S-ASM inh)
CC(CCC(C)[n+]1cccc(Br)c1)[n+]1cccc(Br)c1 (stereo not given)	none (no result: TSHR antagonist, PTAP TSG101 blk, Anesthetic bind, S-ASM inh)
CC1(C)Nc2ccccc2C(=O)N1c1ccc(Br)cc1	BRCA1 expr act inconclusive (no result: TSHR antagonist, Anesthetic bind)
CC(=O)Nc1ccc(-c2csc(N3CCC(C(N)=O)CC3)n2)cc1	none (no result: PTAP TSG101 blk, BRCA1 expr act, Anesthetic bind, S-ASM inh)
Cc1cc([N+](=O)[O-])ccc1NCc1ccc2ccccc2c1	Anesthetic bind inconclusive, S-ASM inh inconclusive
CCn1c(=O)n(C2=C(CO)CN(CC3CCCCCCC3)CC2)c2ccccc21	none (no result: TSHR antagonist, PTAP TSG101 blk, BRCA1 expr act, S-ASM inh)
O=C(c1ccc(Br)cc1)c1coc2ccc(O)cc12	BRCA1 expr act 11µM (no result: TSHR antagonist, Anesthetic bind)
Cn1c2cc(B(O)O)sc2c2cnn(Cc3ccc(F)cc3F)c(=O)c21	none (no result: PTAP TSG101 blk, BRCA1 expr act, Anesthetic bind, S-ASM inh)
CCCCNc1nc(C)nc2c1nc(-c1ccccc1)n2CCCN(CC)CC	none (no result: TSHR antagonist, PTAP TSG101 blk, BRCA1 expr act, S-ASM inh)
O=C1CC(c2ccccc2)Cc2[nH]c(=O)c(C(=O)O)cc21 (stereo not given)	none (no result: TSHR antagonist, PTAP TSG101 blk, Anesthetic bind, S-ASM inh)
Cc1ccc2nc(-c3ccccc3)c(Cc3ccccc3C(F)(F)F)n2c1	BRCA1 expr act 2.5µM (no result: TSHR antagonist, PTAP TSG101 blk, Anesthetic bind, S-ASM inh)
CCCCN(C)CCNC(=O)c1cc2cc3ccc(OC)cc3nc2o1	none
COc1ccc2[nH]c(C)c(C(=O)CNc3nccs3)c2c1	none (no result: TSHR antagonist, PTAP TSG101 blk, Anesthetic bind, S-ASM inh)
CCOC(=O)c1ccc(NC(=O)Cn2nnc3ccccc32)cc1	BRCA1 expr act 4µM
CC(=O)c1cccc(NC(=O)c2sc3nc4n(c(=O)c3c2C)CCCC4)c1	TSHR antagonist -132
O=C(CCc1ccccc1)c1ccc2c(c1)OCCCO2	BRCA1 expr act 3.5µM, Anesthetic bind inconclusive
COc1ccc(C(=O)Nc2ccc(N3CCN(C)CC3)cc2)cc1OC	BRCA1 expr act 2µM
CCSc1nc2ccccc2n1CCOc1ccccc1	BRCA1 expr act 14µM
Nc1[nH]c(=S)[nH]c(=O)c1N=O	none (no result: TSHR antagonist, PTAP TSG101 blk, Anesthetic bind, S-ASM inh)
Cc1ccc(C(=O)C2OC(=O)C(C)(C)C(=O)C2(C)C)cc1 (stereo not given)	Anesthetic bind 6.3µM
COc1cc(CN2CCCCC2)ccc1OCc1ccccc1	BRCA1 expr act 10µM
Cc1ccc(-n2c(Cl)c(Cl)nc(Cl)c2=O)cc1	TSHR antagonist -95.3
COc1cc(CNC(=O)C2CC2)ccc1OCc1ccccc1	BRCA1 expr act 12.6µM
CCOCCn1c(COc2ccc(C)cc2)nc2ccccc21	BRCA1 expr act inconclusive
Cc1ccc(-c2nnc3ccc(SCC(=O)c4ccccc4)nn23)cc1	none (no result: TSHR antagonist, PTAP TSG101 blk, Anesthetic bind, S-ASM inh)
CCCCc1ccc(-c2csc(/C(C#N)=C\c3ccco3)n2)cc1	BRCA1 expr act 10µM
Cc1ccc(-c2[nH]ncc2CNCc2ccccc2)cc1	none (no result: TSHR antagonist, PTAP TSG101 blk, Anesthetic bind, S-ASM inh)
O=c1[nH][nH]c(=O)c2c(NS(=O)(=O)c3ccccc3)cccc12	BRCA1 expr act 12.6µM
S=C(Nc1ccc(Br)cc1)NC1CCCCC1	BRCA1 expr act 10µM
